# High-throughput results from PubChem BioAssay.
# VACV Venus inh = qHTS for Stage-Specific Inhibitors of Vaccinia Orthopoxvirus: Venus Reporter Primary qHTS. Vaccinia virus Venus reporter expression, fluorescence. Potency, µM (series often up to 36.5 µM), for inactives: top-dose activity change, negative = inhibition, usual class: inhibitors. 330,000 tested, 0.46% active. AID 720580, 2013; calls by dose curve; tested in A549 cells; note: % is set by controls: 0 for no effect and ±100 for the full control effect; nearly all actives have a fitted effect of over 30% in size
# Pf growth 96h = Primary qHTS for delayed death inhibitors of the malarial parasite plastid, 96 hour incubation; P. falciparum luciferase reporter growth, 96 h; 320,000 tested, 6.9% active; Potency, µM (doses to about 28.7 µM), for inactives: at the highest dose activity change, negative = inhibition, hits mostly inhibitors; AID 504834, 2011; note: % is set by controls: 0 for no effect and ±100 for the full control effect
#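 Parasite growth measured via integrated firefly luciferase reporter in P. falciparum. Infected erythrocytes at 2% hematocrit, 0.05% parasitemia final were treated 96 hours at 37 C under 5% CO2, and luminescence was read.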
# HCV inhibitor = qHTS Assay for Inhibitors of Hepatitis C Virus (HCV); Huh7.5.1 HCVcc-Cre infection, luciferase reporter, 44 h; Potency, µM (doses to about 41.8 µM), without a hit: at the highest dose activity change, negative = inhibition, hits mostly inhibitors; 340,000 tested, 3.4% active; note: % is set by controls: 0 for no effect and ±100 for the full control effect
#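 Compounds are dispensed onto cells plated 4 h earlier at 1,000 per well, with HCVcc-Cre virus (about 0.5 moi) added next. Following 44 h of culture, luminescent signal is measured for 15 sec after 15 min with substrate at room temperature.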
# Vaccinia mCherry = qHTS for Stage-Specific Inhibitors of Vaccinia Orthopoxvirus: mCherry Reporter Primary qHTS; AID 720579, 2013; 310,000 tested, 0.63% active; Potency, µM (highest dose often 36.5 µM), for inactives: at the top dose activity change, negative = inhibition, hits mostly inhibitors; Vaccinia virus mCherry reporter infection, fluorescence; calls by dose curve; tested in A549 cells; note: % is set by controls: 0 for no effect and ±100 for the full control effect; nearly all actives have a fitted effect of over 35% in size
# NS1 inh = qHTS Assay for Inhibitors of Influenza NS1 Protein Function; Potency, µM (highest dose often 46.1 µM), inactives show at the top dose activity, positive = more growth; 270,000 tested, 0.4% active; calls by dose curve; note: actives are rising curves; nearly all actives have a fitted effect of over 50% in size
#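 Growth recovery, yeast-based: influenza A NS1 expressed in S. cerevisiae causes slow growth, and suppressors are detected by OD600. The parent strain without NS1 is used as positive control.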
# Pf growth 48h = Primary qHTS for delayed death inhibitors of the malarial parasite plastid, 48 hour incubation | Potency, µM (doses to about 28.7 µM), for the others: at the highest dose activity change, negative = inhibition, usual class: inhibitors | 310,000 tested, 5.9% active | P. falciparum luciferase growth in erythrocytes, 48 h; note: % is set by controls: 0 for no effect and ±100 for the full control effect
#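 Luciferase-expressing parasites in RBCs, 2% Hct / 0.1% parasitemia final; RPMI 1640 + 0.5% Albumax; 37 C, 5% CO2, one generation; luminescence read-out, lower signal = inhibition.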
# Starred values were filed as active, the others as inactive; i = inactive; ? = inconclusive; . = no result shown; [ ] = remark or other dose. Only some compounds are listed: those with a hit (about 11% of all), similar ones and a draw of the others. Unless noted, calls come from the whole dose curve; as a rule, active = well fitted inhibition curve with a large enough effect; inconclusive = small, poorly fitted or top-dose-only effect, or another doubt; inactive = no such curve, though single readings can be large or run the other way. Potency is the fitted concentration of half-maximal effect.
SMILES,VACV Venus inh,Pf growth 96h,HCV inhibitor,Vaccinia mCherry,NS1 inh,Pf growth 48h
COc1ccc(C2CC(c3cccs3)=NN2C(=O)CSc2nnnn2C)cc1OC (configuration not stated),-8%,12µM*,-16%,-10%,-10%,?
C=C[C@H](CC(C)C)N(Cc1ccccc1)S(=O)(=O)N(Cc1ccccc1)[C@@H](C=C)CC(C)C,-23%,.,-4%,-4%,.,.
CC1CC(NNC(=O)c2ccccc2)=Nc2ccccc2N1C (configuration not stated),-8%,?,15%,i,-7%,?
Clc1ccc(CN(Cc2ccccc2)C(c2cccs2)c2nnnn2C2CCCC2)cc1 (configuration not stated),-14%,?,-19%,-11%,-17%,12µM*
CC(Oc1ccccc1)C(=O)Nc1nnc(S(=O)(=O)N2CCCCCC2)s1 (configuration not stated),-15%,4%,16%,-23%,-69%,17%
Cc1cc(C(=O)N2CCN(C(c3ccccc3)c3ccccc3)CC2)on1,-21%,4%,-8%,-14%,-155%,.
Cc1cccc2sc(NC(=O)Cn3cccc3)nc12,-12%,-7%,?,i,-16%,5%
CCc1nn2c(=O)cc(COC(=O)c3ccco3)nc2s1,1%,.,.,-2%,.,.
Cc1oc2c(c1C(=O)NCc1ccccc1)CCCC2,5%,44%,-11%,-5%,-6%,-16%
N#CCCN1CCN(C2=NC(=O)C(=C3CCCCC3)S2)CC1,.,2.6µM*,15%,.,-1%,0%
CCN(CC)C(=O)Cn1cc(SCC(=O)NC)c2ccccc21,5%,12µM*,3%,3%,.,14%
NC(=O)C1(N2CCCCC2)CCN(C(=O)Nc2ccc(C(F)(F)F)cc2)CC1,-12%,.,.,-14%,.,.
O=C(NCC(O)c1ccccc1)c1ccc(Cl)c(S(=O)(=O)N2CCCC2)c1 (configuration not stated),-15%,?,?,-6%,.,9.3µM*
CCOC(=O)N1CCN(Cc2c(NC(=O)c3ccco3)sc(C)c2C)CC1,-3%,?,-24%,-11%,.,8%
O=C(c1ccccc1F)N1CCN(c2ccccc2)CC1,.,9%,6%,.,-6%,7%
CC(C)Cc1cc(C(=O)N2CCCC(C(=O)c3cc(F)ccc3F)C2)no1 (configuration not stated),.,4.7µM*,-20%,.,5%,7%
CC(C)(C)c1ccc(-c2noc(C(=O)NN)n2)cc1,5%[7.34 µM],2%,7%,0%[7.34 µM],3%,-8%
COC(=O)C1=C(C)N(Cc2ccccc2)C(=NCc2cccc(Cl)c2)N[C@H]1c1cccc(F)c1,?,?,?,?,-52%,8.3µM*
CC(C(=O)c1c[nH]c2ccccc12)N1CCSCC1 (configuration not stated),-2%,-14%,13%,-7%,16%,-10%
COc1ccc2nc(NCc3ccccc3)[nH]c2c1,.,.,?,.,5%,?
CCN(CC)c1ccc(NC(=O)c2ccccc2Br)cc1S(=O)(=O)Nc1ccccc1OC,-6%,0%,?,-9%,?,15µM*
Cc1ccc(C)c(NC(=O)CCCCCN2C(=O)[C@@H]3Cc4ccccc4CN3C2=O)c1,-9%,-23%,6%,-14%,-1%,?
CCCCNc1c(-c2cccc(-c3ccc(OC)cc3)c2)nc2ccc(C)cn12,?,3.7µM*,?,13µM*,.,3.3µM*
Cc1c(C(=O)Nc2ccncc2)sc2nc(-c3ccccc3)cn12,?,?,3.5µM*,-4%,-37%,4.1µM*
CC(C)CCNC(=O)c1cnc2sc(N3CCCCCC3)nn2c1=O,-12%,.,.,i,.,.
SMILES,VACV Venus inh,Pf growth 96h,HCV inhibitor,Vaccinia mCherry,NS1 inh,Pf growth 48h
CCOC(=O)c1nnn(-c2nonc2N)c1-c1ccc(F)cc1,-13%,3%,11%,-7%,.,12µM*
COc1ccc(NC(C)c2ccccc2)cc1 (configuration not stated),-13%,?,21%,-14%,.,74%
c1ccc(C2[C@H]3CN(Cc4cccnc4)[C@H](c4ccccc4)C34CC2(c2ccccc2)C4)cc1 (some centres not stated),-17%,3.3µM*,-1%,-27%,-42%,4.1µM*
COc1ccc(NC(=O)c2cncc(Br)c2)c(S(=O)(=O)N2CCOCC2)c1,-13%,10µM*,-21%,.,0%,?
CCOC(=O)N1CCN(C(=O)c2ccc3c(c2)N=C(C)c2cc(Cl)ccc2S3)CC1,.,?,?,.,-16%,9.3µM*
CC1CCCN(Cc2c(O)ccc3c(=O)c(-c4nc5ccccc5s4)c(N)oc23)C1 (configuration not stated),-19%,0.066µM*,?,-20%,-27%,0.074µM*
CC(C)(C)c1ccc(CC(=O)N2CCC2(C)C(=O)Nc2cccc3ccccc23)cc1 (configuration not stated),7%,.,.,30%,.,.
O=C(O)c1ccc(S(=O)(=O)Nc2ccc(O)c(Sc3nc4ccccc4s3)c2)cc1,-2%,103%,-2%,14%,2%,7%
O=C(CN1CCOCC1)Nc1cccc(C(F)(F)F)c1,0%,.,19%,-11%,.,.
c1ccc(-c2cnnc(SCc3cn4cccnc4n3)n2)cc1,-15%,9.3µM*,7%,.,-34%,10µM*
COc1ccc(C2NC(c3ccc(OC)cc3)C([N+](=O)[O-])C(C)(C)C2[N+](=O)[O-])cc1 (configuration not stated),.,9%,-8%,.,15%,?
CC(C)CCn1c(NCCc2ccccc2)nc2c1c(=O)n(C)c(=O)n2C,?,?,?,?,5%,?
CCOC(=O)c1ccc2c(c1)N(CC(=O)N(C)c1ccccc1)C(=O)c1ccccc1S2,-14%,.,.,-20%,.,.
CC1CCC2(CC1)NC(=O)N(CC(=O)NC(=O)NC1CCCC1)C2=O (configuration not stated),-14%,13µM*,-20%,-3%,-2%,-14%
